Measurements published in PubChem BioAssay AID1159580 (chemical genetic matrix, 2015).
In all, about 5,500 compounds went through this assay and about 2,000 (36%) were called active. Not shown: some 18% with an inconclusive outcome. No stated cut-off is given here; in the data, active means normalized growth mostly below about 0.91 (no sharp cut-off); inconclusive means no clear call, values can overlap the other calls; inactive means mostly above about 0.92. The list shows a part of the results.

Assay: chemical genetic growth profiling, strain panel (AID 1159580);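 further: tested at 20 µM; growth read once vehicle control cultures reached saturation at 30 °C; 1 = growth at the plate median or of vehicle wells; lower values mean less growth of the strain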
Conditions: growth OD

Measured: normalized growth

CCOC(=O)[C@H](CCc1ccccc1)N[C@@H](C)C(=O)N1CCC[C@H]1C(=O)O
inactive: S. cerevisiae deletion strains, locus YJR075W, strain HOC1, hits give low values 1.01 | S. cerevisiae deletion strains, locus YKL009W, strain mrt4, hits give low values 1.04 | S. cerevisiae deletion strains, locus YKL068W, hits give low values 0.998 | S. cerevisiae deletion strains, locus YKL085W, strain MDH1 (second series), hits give low values 1 | S. cerevisiae deletion strains, locus YKL085W, strain MDH1, hits give low values 1 | S. cerevisiae deletion strains, locus YKL160W, strain elf1, hits give low values 0.988 | S. cerevisiae deletion strains, locus YKL190W, strain CNB1, hits give low values 0.998 | S. cerevisiae deletion strains, locus YKR001C, strain vps1, hits give low values 1.02 | S. cerevisiae deletion strains, locus YKR026C, strain gcn3, hits give low values 1 | S. cerevisiae deletion strains, locus YKR091W, strain srl3, hits give low values 0.994 | S. cerevisiae deletion strains, locus YLL001W, strain dnm1, hits give low values 0.981 | S. cerevisiae deletion strains, locus YLL026W, hits give low values 0.989 | S. cerevisiae deletion strains, locus YLL041C, strain sdh2, hits give low values 1.01 | S. cerevisiae deletion strains, locus YLR027C, strain aat2, hits give low values 0.985 | S. cerevisiae deletion strains, locus YLR039C, strain RIC1, hits give low values 1 | S. cerevisiae deletion strains, locus YLR058C, strain SHM2, hits give low values 1.01 | S. cerevisiae deletion strains, locus YLR102C, strain apc9, hits give low values 1.02 | S. cerevisiae deletion strains, locus YLR113W, strain HOG1, hits give low values 1.05 | S. cerevisiae deletion strains, locus YLR221C, strain rsa3, hits give low values 0.975 | S. cerevisiae deletion strains, locus YLR258W, strain gsy2, hits give low values 0.992 | S. cerevisiae deletion strains, locus YLR262C, strain YPT6 (second series), hits give low values 0.998 | S. cerevisiae deletion strains, locus YLR262C, strain YPT6, hits give low values 1.03 | S. cerevisiae deletion strains, locus YLR268W, strain sec22, hits give low values 1.01 | S. cerevisiae deletion strains, locus YLR320W, strain mms22, hits give low values 0.984 | S. cerevisiae deletion strains, locus YLR330W, strain CHS5, hits give low values 1 | S. cerevisiae deletion strains, locus YLR342W, strain FKS1 (second series), hits give low values 1 | S. cerevisiae deletion strains, locus YLR342W, strain FKS1, hits give low values 0.994 | S. cerevisiae deletion strains, locus YLR357W, strain rsc2, hits give low values 0.938 | S. cerevisiae deletion strains, locus YLR370C, strain arc18, hits give low values 0.994 | S. cerevisiae deletion strains, locus YLR371W, strain rom2, hits give low values 1.02 | S. cerevisiae deletion strains, locus YLR384C, strain iki3, hits give low values 1 | S. cerevisiae deletion strains, locus YLR418C, strain cdc73, hits give low values 1.01 | S. cerevisiae deletion strains, locus YML016C, strain PPZ1, hits give low values 1.01 | S. cerevisiae deletion strains, locus YML032C, strain rad52, hits give low values 1.02 | S. cerevisiae deletion strains, locus YML120C, strain ndi1, hits give low values 1.03 | S. cerevisiae deletion strains, locus YML124C, strain tub3, hits give low values 1.01 | S. cerevisiae deletion strains, locus YMR058W, strain fet3, hits give low values 1.01 | S. cerevisiae deletion strains, locus YMR078C, strain ctf18, hits give low values 1.01 | S. cerevisiae deletion strains, locus YMR125W, strain sto1, hits give low values 0.991 | S. cerevisiae deletion strains, locus YMR129W, hits give low values 1.01 | S. cerevisiae deletion strains, locus YMR205C, strain PFK2, hits give low values 0.973 | S. cerevisiae deletion strains, locus YMR223W, strain ubp8, hits give low values 1.02 | S. cerevisiae deletion strains, locus YMR231W, strain pep5, hits give low values 0.988 | S. cerevisiae deletion strains, locus YMR263W, strain SAP30, hits give low values 1.01 | S. cerevisiae deletion strains, locus YMR307W, strain GAS1, hits give low values 1.02 | S. cerevisiae deletion strains, locus YNL067W, strain RPL9B, hits give low values 1.01 | S. cerevisiae deletion strains, locus YNL071W, strain lat1, hits give low values 1.01 | S. cerevisiae deletion strains, locus YNL128W, strain TEP1, hits give low values 1.02 | S. cerevisiae deletion strains, locus YNL183C, strain NPR1, hits give low values 0.973 | S. cerevisiae deletion strains, locus YNL209W, strain ssb2, hits give low values 0.986 | S. cerevisiae deletion strains, locus YNL233W, strain BNI4, hits give low values 1 | S. cerevisiae deletion strains, locus YNL248C, strain rpa49, hits give low values 1.03 | S. cerevisiae deletion strains, locus YNL250W, strain rad50, hits give low values 1.01 | S. cerevisiae deletion strains, locus YNL271C, strain bni1, hits give low values 1.02 | S. cerevisiae deletion strains, locus YNL298W, strain CLA4, hits give low values 1.04 | S. cerevisiae deletion strains, locus YNL307C, strain MCK1, hits give low values 1.04 | S. cerevisiae deletion strains, locus YNL322C, strain KRE1 (second series), hits give low values 0.963 | S. cerevisiae deletion strains, locus YNR049C, strain mso1, hits give low values 1 | S. cerevisiae deletion strains, locus YNR052C, strain pop2, hits give low values 1.01 | S. cerevisiae deletion strains, locus YOL006C, strain TOP1, hits give low values 1.04 | S. cerevisiae deletion strains, locus YOL012C, strain htz1 0.639 | S. cerevisiae deletion strains, locus YOL147C, strain pex11, hits give low values 1.01 | S. cerevisiae deletion strains, locus YOR001W, strain rrp6, hits give low values 1 | S. cerevisiae deletion strains, locus YOR061W, strain CKA2, hits give low values 1.01 | S. cerevisiae deletion strains, locus YOR069W, strain VPS5, hits give low values 0.992 | S. cerevisiae deletion strains, locus YOR070C, strain gyp1, hits give low values 0.963 | S. cerevisiae deletion strains, locus YOR080W, strain dia2, hits give low values 0.997 | S. cerevisiae deletion strains, locus YOR083W, strain WHI5, hits give low values 0.934 | S. cerevisiae deletion strains, locus YOR106W, strain vam3, hits give low values 0.977 | S. cerevisiae deletion strains, locus YOR136W, strain idh2, hits give low values 1.02 | S. cerevisiae deletion strains, locus YOR144C, strain elg1, hits give low values 1.01 | S. cerevisiae deletion strains, locus YOR184W, strain ser1, hits give low values 1.04 | S. cerevisiae deletion strains, locus YOR231W, strain MKK1, hits give low values 1.04 | S. cerevisiae deletion strains, locus YOR265W, strain rbl2, hits give low values 0.992 | S. cerevisiae deletion strains, locus YOR270C, strain vph1, hits give low values 0.999 | S. cerevisiae deletion strains, locus YOR290C, strain snf2, hits give low values 0.988 | S. cerevisiae deletion strains, locus YOR316C, strain cot1, hits give low values 1.02 | S. cerevisiae deletion strains, locus YPL051W, strain arl3, hits give low values 0.954 | S. cerevisiae deletion strains, locus YPL078C, strain atp4, hits give low values 0.993 | S. cerevisiae deletion strains, locus YPL106C, strain sse1, hits give low values 0.922 | S. cerevisiae deletion strains, locus YPL240C, strain hsp82, hits give low values 0.994 | S. cerevisiae deletion strains, locus YPL241C, strain CIN2, hits give low values 0.999 | S. cerevisiae deletion strains, locus YPL256C, strain CLN2, hits give low values 1.05 | S. cerevisiae deletion strains, locus YPR119W, strain clb2, hits give low values 1.02 | S. cerevisiae deletion strains, locus YPR141C, strain kar3, hits give low values 1.01 | S. cerevisiae deletion strains, locus YPR163C, strain tif3, hits give low values 1.02 | S. cerevisiae deletion strains, locus YPR167C, strain met16, hits give low values 1.02 | S. cerevisiae deletion strains, strain wtn01, hits give low values 1.01 | S. cerevisiae strains, strain wild type, hits give low values 1
